PubChem BioAssay (EPA / NIEHS)
Activity calls are given as the source filed them. The calls were made as follows: active = hit-call score of the fitted dose curve at least 0.9, where 1 is the maximum; inactive = score below 0.9.

Tests used:
[1] = read-out: Urokinase-type plasminogen activator receptor (uPAR), PLAUR (gene 5329); assay: BSK_4H_uPAR: BioMAP Diversity Plus: 4H Assay for Urokinase-type plasminogen activator receptor (uPAR) Biomarker Activity (AID 2283030); details: primary human endothelial cells (HUVEC); actives raise or lower the signal
Outline: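 uPAR level read by ELISA on HUVEC cultures (BioMAP 4H) 24 h post-dosing, analyzed for gain or loss relative to DMSO. Parallel SRB staining assessed overt cytotoxicity.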

[2] = read-out: Vascular endothelial growth factor receptor 2 (Homo sapiens) (UniProt P35968); assay: BSK_4H_VEGFRII: BioMAP Diversity Plus: 4H Assay for Vascular endothelial growth factor receptor 2 (VEGFR2) Biomarker Activity (AID 2283031); details: primary human endothelial cells (HUVEC); actives raise or lower the signal
Outline: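 Measured by ELISA after 24 h of compound treatment: VEGFR2 on primary human umbilical vein endothelial cells, fitted in both directions relative to DMSO. Parallel cultures received SRB staining (560 nm) for overt cytotoxicity.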

[3] = read-out: Human Leukocyte Antigen - DR isotype (HLADR), HLA-DRA (gene 3122); assay: BSK_BE3C_HLADR: BioMAP Diversity Plus: BE3C Assay for Human Leukocyte Antigen - DR isotype (HLADR) Biomarker Activity (AID 2283032); details: primary human bronchial epithelial cells; actives raise or lower the signal
Outline: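 Signal came from an ELISA for HLA-DR in human bronchial epithelial primary cells harvested 24 h after treatment; gain- and loss-of-signal fitting used DMSO controls as reference.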

[4] = read-out: Vascular cell adhesion molecule 1 (VCAM1), VCAM1 (gene 7412); assay: BSK_4H_VCAM1: BioMAP Diversity Plus: 4H Assay for Vascular cell adhesion molecule 1 (VCAM1) Biomarker Activity (AID 2283033); details: primary human endothelial cells (HUVEC); actives raise or lower the signal;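 as to outcome: cell-surface VCAM-1 protein measured by ELISA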
Outline: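 Endpoint derived from bidirectional fitting against DMSO controls of VCAM-1 ELISA signal in umbilical vein endothelial cells sampled at 24 h following treatment.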

[5] = read-out: Interferon-gamma inducible Protein 10 (IP10), CXCL10 (gene 3627); assay: BSK_BE3C_IP10: BioMAP Diversity Plus: BE3C Assay for Interferon-gamma inducible Protein 10 (IP10) Biomarker Activity (AID 2283034); details: primary human bronchial epithelial cells; actives raise or lower the signal
Outline: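 Using primary human bronchial epithelial cultures, the assay captures IP-10 by ELISA one day (24 h) after exposure. Parallel SRB staining of total protein flags overt cytotoxicity. Fits run bidirectionally relative to DMSO.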

[6] = read-out: Monokine induced gamma interferon (MIG), CXCL9 (gene 4283); assay: BSK_BE3C_MIG: BioMAP Diversity Plus: BE3C Assay for Monokine induced gamma interferon (MIG) Biomarker Activity (AID 2283035); details: primary human bronchial epithelial cells; actives raise or lower the signal;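 as to outcome: MIG protein measured by ELISA in BE3C cultures after 24 h of dosing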
Outline: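 MIG level was determined by ELISA after 24 h chemical treatment of primary human bronchial epithelial cells. Values were fitted bidirectionally with DMSO as the negative control and activity baseline.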

[7] = read-out: Transforming growth factor beta 1 (TGFb1), TGFB1 (gene 7040); assay: BSK_BE3C_TGFb1: BioMAP Diversity Plus: BE3C Assay for Transforming growth factor beta 1 (TGFb1) Biomarker Activity (AID 2283036;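 as to outcome: TGF-b1 protein level measured by ELISA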); details: primary human bronchial epithelial cells; actives raise or lower the signal
Outline: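 In this human primary bronchial epithelial system, an ELISA quantified TGF-b1 one day after dosing. Endpoint changes in either direction were fitted relative to DMSO.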

[8] = read-out: Plasminogen activator inhibitor-1 (PAI1), SERPINE1 (gene 5054); assay: BSK_BE3C_PAI1: BioMAP Diversity Plus: BE3C Assay for Plasminogen activator inhibitor-1 (PAI1) Biomarker Activity (AID 2283037); details: primary human bronchial epithelial cells; actives raise or lower the signal
Outline: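 PAI-1 biomarker levels in treated human bronchial epithelial cells are determined by ELISA at 24 h. Both increases and decreases relative to DMSO are fitted.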

[9] = read-out: urokinase plasminogen activator (uPA), PLAU (gene 5328); assay: BSK_BE3C_uPA: BioMAP Diversity Plus: BE3C Assay for urokinase plasminogen activator (uPA) Biomarker Activity (AID 2283038); details: primary human bronchial epithelial cells; actives raise or lower the signal;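 as to outcome: uPA protein level quantified by ELISA in cell cultures; uPA read one day after compound addition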
Outline: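 ELISA for uPA on human primary bronchial epithelial cultures 24 h post-treatment, gain or loss against DMSO. Parallel SRB staining (0.1% after 10% TCA fixation, 560 nm) assessed overt cytotoxicity.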

[10] = read-out: Urokinase-type plasminogen activator receptor (uPAR), PLAUR (gene 5329); assay: BSK_BE3C_uPAR: BioMAP Diversity Plus: BE3C Assay for Urokinase-type plasminogen activator receptor (uPAR) Biomarker Activity (AID 2283039); details: primary human bronchial epithelial cells; actives raise or lower the signal;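 as to outcome: uPAR protein level measured by ELISA on the cells; cells exposed to compound for one day before measurement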
Outline: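 A uPAR ELISA serves as the readout, taken 24 h after treating primary human bronchial epithelial cells. Responses in either direction are fitted against DMSO, which defines baseline activity.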

[11] = read-out: Interleukin-6 (IL6), IL6 (gene 3569); assay: BSK_CASM3C_IL6: BioMAP Diversity Plus: CASM3C Assay for Interleukin-6 (IL6) Biomarker Activity for (AID 2283040); details: primary human coronary artery smooth muscle cells; actives raise or lower the signal
[12] = read-out: Tissue plasminogen activator (tPA), PLAT (gene 5327); assay: BSK_BE3C_tPA: BioMAP Diversity Plus: BE3C Assay for Tissue plasminogen activator (tPA) Biomarker Activity (AID 2283041); details: primary human bronchial epithelial cells; actives raise or lower the signal;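 also: tPA level quantified by ELISA one day after compound addition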
Outline: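 Bidirectional curve fitting relative to DMSO defined activity, with tPA detected by ELISA in chemically treated human bronchial epithelial primary cells at 24 hours.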

[13] = read-out: Interleukin-8 (IL8), CXCL8 (gene 3576); assay: BSK_CASM3C_IL8: BioMAP Diversity Plus: CASM3C Assay for Interleukin-8 (IL8) Biomarker Activity (AID 2283042); details: primary human coronary artery smooth muscle cells; actives raise or lower the signal;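 also: IL-8 protein level quantified by ELISA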
[14] = read-out: Human Leukocyte Antigen - DR isotype (HLADR), HLA-DRA (gene 3122); assay: BSK_CASM3C_HLADR: BioMAP Diversity Plus: CASM3C Assay for Human Leukocyte Antigen - DR isotype (HLADR) Biomarker Activity (AID 2283043); details: primary human coronary artery smooth muscle cells; actives raise or lower the signal;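 also: cell-surface HLA-DR protein level quantified by ELISA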
[15] = read-out: Macrophage colony-stimulating factor (MCSF), CSF1 (gene 1435); assay: BSK_CASM3C_MCSF: BioMAP Diversity Plus: CASM3C Assay for Macrophage colony-stimulating factor (MCSF) Biomarker Activity (AID 2283044); details: primary human coronary artery smooth muscle cells; actives raise or lower the signal;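 also: M-CSF protein amount quantified by ELISA after 24 h exposure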
[16] = read-out: Low-density lipoprotein receptor (LDLR), LDLR (gene 3949); assay: BSK_CASM3C_LDLR: BioMAP Diversity Plus: CASM3C Assay for Low-density lipoprotein receptor (LDLR) Biomarker Activity (AID 2283045); details: primary human coronary artery smooth muscle cells; actives raise or lower the signal;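 also: LDLR protein level on the cell surface quantified by ELISA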
[17] = read-out: Monocyte Chemoattractant Protein-1 (MCP1), CCL2 (gene 6347); assay: BSK_CASM3C_MCP1: BioMAP Diversity Plus: CASM3C Assay for Monocyte Chemoattractant Protein-1 (MCP1) Biomarker Activity (AID 2283046); details: primary human coronary artery smooth muscle cells; actives raise or lower the signal;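 also: MCP-1 level quantified by ELISA 24 h after dosing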
[18] = BSK_CASM3C_Proliferation: Cell Proliferation Assessment in the BioMAP Diversity Plus: CASM3C Assay (AID 2283047); details: primary human coronary artery smooth muscle cells;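 also: sulforhodamine B total protein stain as relative cell number at 560 nm; sub-confluent cells exposed 48 h before staining; fitted both ways against DMSO so gain or loss of cell number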
[19] = read-out: Monokine induced gamma interferon (MIG), CXCL9 (gene 4283); assay: BSK_CASM3C_MIG: BioMAP Diversity Plus: CASM3C Assay for Monokine induced gamma interferon (MIG) Biomarker Activity (AID 2283048); details: primary human coronary artery smooth muscle cells; actives raise or lower the signal;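 also: MIG protein level measured by ELISA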
[20] = read-out: serum amyloid A (SAA), SAA1 (gene 6288); assay: BSK_CASM3C_SAA: BioMAP Diversity Plus: CASM3C Assay for serum amyloid A (SAA) Biomarker Activity (AID 2283049); details: primary human coronary artery smooth muscle cells; actives raise or lower the signal;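 also: SAA protein level quantified by ELISA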

## CCC(CC)Nc1c([N+](=O)[O-])cc(C)c(C)c1[N+](=O)[O-]
[1]
  outcome: inactive
[2]
  outcome: inactive
[3]
  outcome: inactive
[4]
  AC50: 20 µM (active)
[5]
  outcome: inactive
[6]
  outcome: inactive
[7]
  outcome: inactive
[8]
  outcome: inactive
[9]
  outcome: inactive
[10]
  outcome: inactive
[11]
  AC50: 26.9 µM (active)
[12]
  outcome: inactive
[13]
  outcome: inactive
[14]
  outcome: inactive
[15]
  outcome: inactive
[16]
  outcome: inactive
[17]
  outcome: inactive
[18]
  AC50: 13.9 µM (active)
[19]
  outcome: inactive
[20]
  outcome: inactive

## CC[C@H](C)[C@H]1O[C@]2(C=C[C@@H]1C)C[C@@H]1C[C@@H](C/C=C(\C)[C@@H](O[C@H]3C[C@H](OC)[C@@H](O[C@H]4C[C@H](OC)[C@@H](NC)[C@H](C)O4)[C@H](C)O3)[C@@H](C)/C=C/C=C3\CO[C@@H]4[C@H](O)C(C)=C[C@@H](C(=O)O1)[C@]34O)O2
[1]
  AC50: 1.73 µM (active)
[2]
  outcome: inactive
[3]
  AC50: 3.98 µM (active)
[4]
  AC50: 8.45 µM (active)
[5]
  AC50: 7.15 µM (active)
[6]
  AC50: 8.8 µM (active)
[7]
  AC50: 9.47 µM (active)
[8]
  AC50: 6.98 µM (active)
[9]
  AC50: 10.9 µM (active)
[10]
  AC50: 5.78 µM (active)
[11]
  outcome: inactive
[12]
  outcome: inactive
[13]
  AC50: 14.2 µM (active)
[14]
  AC50: 12.6 µM (active)
[15]
  AC50: 11.6 µM (active)
[16]
  outcome: inactive
[17]
  AC50: 12.9 µM (active)
[18]
  AC50: 5.53 µM (active)
[19]
  AC50: 13.7 µM (active)
[20]
  AC50: 9.71 µM (active)

## Cc1cc(C2CC2)nc(Nc2ccccc2)n1
[1]
  outcome: inactive
[2]
  outcome: inactive
[3]
  AC50: 5.17 µM (active)
[4]
  outcome: inactive
[5]
  outcome: inactive
[6]
  outcome: inactive
[7]
  outcome: inactive
[8]
  outcome: inactive
[9]
  outcome: inactive
[10]
  outcome: inactive
[11]
  outcome: inactive
[12]
  outcome: inactive
[13]
  outcome: inactive
[14]
  outcome: inactive
[15]
  outcome: inactive
[16]
  outcome: inactive
[17]
  outcome: inactive
[18]
  AC50: 14.4 µM (active)
[19]
  outcome: inactive
[20]
  outcome: inactive

## CCOP(=S)(OCC)SCCSCC
[1]
  outcome: inactive
[2]
  outcome: inactive
[3]
  outcome: inactive
[4]
  outcome: inactive
[5]
  outcome: inactive
[6]
  outcome: inactive
[7]
  outcome: inactive
[8]
  outcome: inactive
[9]
  outcome: inactive
[10]
  outcome: inactive
[11]
  outcome: inactive
[12]
  outcome: inactive
[13]
  outcome: inactive
[14]
  outcome: inactive
[15]
  outcome: inactive
[16]
  outcome: inactive
[17]
  outcome: inactive
[18]
  outcome: inactive
[19]
  outcome: inactive
[20]
  outcome: inactive

## CC(=NC#N)N(C)Cc1ccc(Cl)nc1
[1]
  outcome: inactive
[2]
  outcome: inactive
[3]
  outcome: inactive
[4]
  outcome: inactive
[5]
  outcome: inactive
[6]
  outcome: inactive
[7]
  outcome: inactive
[8]
  outcome: inactive
[9]
  outcome: inactive
[10]
  outcome: inactive
[11]
  outcome: inactive
[12]
  outcome: inactive
[13]
  outcome: inactive
[14]
  outcome: inactive
[15]
  outcome: inactive
[16]
  outcome: inactive
[17]
  outcome: inactive
[18]
  outcome: inactive
[19]
  outcome: inactive
[20]
  outcome: inactive

## CCC(=NOC/C=C/Cl)C1=C(O)CC(C2CCOCC2)CC1=O (stereo not given)
[1]
  outcome: inactive
[2]
  outcome: inactive
[3]
  outcome: inactive
[4]
  outcome: inactive
[5]
  outcome: inactive
[6]
  outcome: inactive
[7]
  outcome: inactive
[8]
  outcome: inactive
[9]
  outcome: inactive
[10]
  outcome: inactive
[11]
  outcome: inactive
[12]
  outcome: inactive
[13]
  outcome: inactive
[14]
  outcome: inactive
[15]
  outcome: inactive
[16]
  outcome: inactive
[17]
  outcome: inactive
[18]
  outcome: inactive
[19]
  outcome: inactive
[20]
  outcome: inactive
